Experimental findings from the supplement of paper PMC9948646 are described below.

Molecules are shown by their SMILES.

The assay relates to gramicidin D channels in DC22:1PC lipid vesicles (bilayer-modifying potency). Description: initial Tl+ fluorescence quench rate relative to no-drug control (NormRate, gramicidin monomer-dimer shift) (ratio (fold of control)); higher = stronger bilayer-modifying effect (equilibrium shifted toward conducting dimers), active = 1.5 or more. The following applies: 10 µM; lipid concentration 50 µM; temperature: 25 °C. Here is the method: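 Stopped-flow fluorescence quench assay: ANTS-loaded DC22:1PC large unilamellar vesicles doped with gramicidin D (1:2000), 50 µM lipid, equilibrated 10 min with 10 µM drug (0.1% DMSO), mixed with Tl+ quench buffer at 25°C. Initial quench rate (Tl+ influx) was fitted with a modified stretched exponential and normalised to the no-drug control rate (NormRate); duplicates from two independent LUV preparations (triplicates for 7 drugs).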
With `c1csc(-c2cnc3sc(NCC4CCOCC4)nn23)c1`, the “initial Tl+ fluorescence quench rate” value is 1.71 (active).
`Cc1cccc(NC(=O)c2cc(S(=O)(=O)N(C)c3ccc(F)cc3)ccc2Cl)n1`: the “initial Tl+ fluorescence quench rate” value was 1.5 (active).
As to `FC(F)(F)c1cc(NCCc2ccccc2)nc(-c2ccccn2)n1`, the “initial Tl+ fluorescence quench rate” value was 1.31 (inactive).
Consider `O=C(N[C@H](Cc1ccccc1)C(=O)Nc1ccccc1N1CCOCC1)c1cccs1`, for which the “initial Tl+ fluorescence quench rate” value was 1.21 (inactive).
For the compound `COc1cc(N[C@H](C)CCCN)c2ncccc2c1`, the “initial Tl+ fluorescence quench rate” value was 1.02 (inactive).
Regarding `COc1ccc2nccc(NC(=O)C3CCN(CCc4ccc(Cl)cc4)CC3)c2n1`, the “initial Tl+ fluorescence quench rate” value was 1.09 (inactive).
With `COc1ccc(-c2cnc3ccc(N4CCCC4)nn23)cc1OC` the figure was 2.31 (active); with `CC(C)(C)n1nc(Cc2ccc(F)c(Cl)c2)c2c(N)ncnc21`, 1.84 (active).
With `CNc1cc(C)nc([C@@H]2CN(C(=O)c3n[nH]c4ccccc34)CCO2)c1` the figure was 1.11 (inactive).
Next, `CC(C)=CCC/C(C)=C\CNCCN[C@H]1[C@@H]2C[C@H]3C[C@@H](C2)C[C@@H]1C3`: 1.66 (active).
In the case of `CC(C)n1ncc2c(C(=O)NC[C@H](c3cccs3)N3CCOCC3)cc(-c3ccccc3)nc21`, the “initial Tl+ fluorescence quench rate” value was 2.74 (active).
With `CN1CCCN([C@H](c2ccccc2)c2ccc(Cl)cc2)CC1` the figure was 1.43 (inactive); with `CC(C)(C)CN1C(=O)C(c2ccccc2)(c2ccccc2)N=C1N`, 2.96 (active); with `C[C@@H](c1cc(Cl)cc(Cl)c1)N(C)c1ncc2c(N)nc(N)nc2n1`, 2.71 (active).
For `COc1cc(-c2cc(-c3ccc(S(C)(=O)=O)cc3)cnc2N)ccc1O`, the “initial Tl+ fluorescence quench rate” value was 1.09 (inactive).
